# In all, about 2,100 compounds went through this assay and about 650 (31%) were called active. Roughly 16% stayed inconclusive and do not appear here. Calls come from the whole dose curve; as a rule, active = well fitted inhibition curve with a large enough effect; inconclusive = small, poorly fitted or top-dose-only effect; inactive = flat fitted curve, though single readings scatter. Some of the results follow. Entries that show only a call come without a potency.
# Assay: qHTS for inhibitors of Vif-A3G interactions: Cherry picks; note: nearly all actives have a fitted effect of over 80% in size
# Conditions: HeLa A3G-eYFP + Vif (tagged APOBEC3G with the HIV-1 protein that degrades it), 24 h; Potency: eYFP fluorescence increase; series mostly up to 36.9 µM
# Method in brief: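 HeLa cells stably expressing A3G-eYFP and Vif, cultured overnight then exposed to compounds at several concentrations for 24 hours at 37 C, 5% CO2; cellular yellow fluorescence (488 nm ex, 500-530 nm em) imaged on Acumen, MG132 positive control.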
# Potency is the fitted concentration of half-maximal effect.
row,Structure (SMILES),Potency
1,COc1ccc(CN(C(C)=O)c2cccc(C)c2C)cc1,inactive
2,Cc1cc(NC(=O)/C(C#N)=C\c2ccc(-c3ccc(SC(F)F)cc3)o2)n(-c2ccccc2)n1,14.6 µM (active)
3,O=C1C=C(Nc2ccc(Cl)cc2Cl)CC(c2ccco2)C1 (configuration not stated),inactive
4,COc1cccc(NC(=O)Nc2nc(-c3ccc(OC)c(OC)c3)cs2)c1,inactive
5,COc1cc(/C=C(/C#N)c2nc3ccccc3[nH]2)ccc1OCC(=O)Nc1ccccc1C(C)C,16.4 µM (active)
6,COc1cc(N(C)C)c(OC)cc1/C=C/c1ccnc2ccccc12,20.6 µM (active)
7,C=CCSc1nc2sc3c(c2c(=O)n1CC)CCC3,inactive
8,Cc1ccc2c(CC(=O)NCc3ccco3)coc2c1C,inactive
9,C[n+]1ccc(/C=C/c2c[nH]c3ccc(F)cc23)cc1,14.6 µM (active)
10,CC[n+]1ccc(/C=C/c2c[nH]c3ccccc23)cc1,14.6 µM (active)
11,CCOc1cc(Br)cc(/C=C2\SC(=Nc3ccccc3)NC2=O)c1O,inactive
12,CCOC(=O)c1c(-c2ccc(OC)cc2)csc1/N=C/C1=C(O)CCCC1=O,inactive
13,COc1cc(/C=C2\SC(=Nc3ccccc3)NC2=O)cc(Cl)c1O,20.6 µM (active)
14,N#C/C(=C\c1ccc(N2CCOCC2)o1)C(=O)NC1CCCCC1,15.8 µM (active)
15,COc1ccc2oc(=O)c(-c3nc4ccccc4o3)cc2c1,20.6 µM (active)
16,CCOC(=O)Nc1ccc2c3c(cccc13)-c1ccccc1-2,inactive
17,CCOC(=O)c1ccc(NC(=O)CSc2nc(-c3ccc(F)cc3)cc(C(F)(F)F)c2C#N)cc1,20.6 µM (active)
18,Cn1nnnc1SCCNCc1cc(Br)ccc1OCc1ccccc1Cl,inactive
19,CCOC(=O)COn1c(=O)c(-c2ccc(Br)cc2)[n+]([O-])c2ccccc21,inactive
20,O=C1S/C(=C\c2ccc(N3CCOCC3)o2)C(=O)N1c1ccccc1,2.8 µM (active)
21,Cn1cc(/C=C2\SC(=O)N(c3ccccc3)C2=O)c2ccccc21,20.6 µM (active)
22,CC1(C)Cc2nc3sc4c(=O)n(CC(=O)NCc5ccccc5)cnc4c3cc2CO1,inactive
23,CCN(CC)c1ccc2cc(-c3nc4ccccc4n3C)c(=O)oc2c1,16.4 µM (active)

row,Structure (SMILES),Potency
1,Cc1nc(CSc2nsc(/C=C/N(C)C)c2C#N)cs1,inactive
2,CCn1c(CNC(=O)c2cc(OC)c(OC)c(OC)c2)cc2cc(C)ccc21,inactive
3,CCOc1c(Cl)cc(/C=N/NC(N)=S)cc1OC,inactive
4,CCOC(=O)c1[nH]c(C)c(C(=O)Nc2cc(OC)ccc2OC)c1C,inactive
5,Cc1ccc(NC2=C(Cl)C(=O)N(C3CCCCC3)C2=O)cc1,inactive
6,COc1cc(Cn2c3ccc(NC(=O)CCc4ccccc4)cc3c(=O)n2C)ccc1F,inactive
7,CC(CC(=O)Nc1ccc2c(c1)c(=O)n(C)n2-c1ccccc1)c1ccccc1 (configuration not stated),inactive
8,Cc1nc2c3cc(F)ccc3n(Cc3ccccc3F)c2s1,inactive
9,Cn1nnnc1SCc1nc2scc(-c3ccc(Cl)cc3)c2c(=O)[nH]1,inactive
10,c1ccc2c(-c3nc4ccccc4[nH]3)cccc2c1,inactive
11,CCOc1ccccc1Oc1nc(C)nc2c1oc1ccccc12,inactive
12,Clc1ccc2c(c1)C(C1=NCCN1)c1ccccc1CS2 (configuration not stated),inactive
13,COc1ccc(-c2cc(NC(C)=O)c3ncc(-c4cc(OC)c(OC)c(OC)c4)n3c2)cn1,inactive
14,CCCCCS(=O)(=O)c1oc(-c2cccs2)nc1S(=O)(=O)c1ccc(C)cc1,inactive
15,C(=Cc1c[nH]c2ccccc12)c1ccc2ccccc2n1,20.6 µM (active)
16,Cc1cccc2cc3c(N)c(C(=O)Nc4ccc(N5CCOCC5)cc4)sc3nc12,14 µM (active)
17,COC(=O)/C(=C\Nc1ccc(Cl)cc1Cl)NC(=O)c1ccc(OC)cc1,inactive
18,O=C(N/N=C/C=C/c1ccco1)c1ccncc1,inactive
19,Cc1onc(-c2c(F)cccc2Cl)c1C(=O)O/N=C(\N)c1ccc([N+](=O)[O-])o1,inactive
20,CCC(=O)Nc1nc2ccc(NC(=O)c3cc(OC)c(OC)c(OC)c3)cc2s1,inactive
21,O=C(OCc1ccccc1)c1ccc(NCc2cc(O)ccc2O)cc1,inactive
22,Nc1nc(SCc2ccc(Cl)cc2Cl)nc2nc3c(cc12)CCCC3,23.1 µM (active)
23,CCOc1ccc(C(=O)Nc2cc(-c3nc4ccccc4[nH]3)ccc2Cl)cc1[N+](=O)[O-],inactive

row,Structure (SMILES),Potency
1,O=C(NN(c1ccccc1)c1ccccc1)c1ccc([N+](=O)[O-])o1,inactive
2,COc1ccccc1N1CCN(C(=O)c2ccc3ncsc3c2)CC1,inactive
3,Cc1cccc2cc3c(N)c(C(=O)N4CCCc5ccccc54)sc3nc12,14.6 µM (active)
4,O=C(Cc1nc2ccccc2[nH]c1=O)c1ccc(Cl)cc1,20.6 µM (active)
5,Cc1cc(C)nc(-n2nc(C)cc2NC(=O)c2ccc(F)cc2F)n1,inactive
6,COc1ccc(/C=N/NC(=O)c2cc(OC)c(OC)c(OC)c2)cc1CN1CCc2cc(OC)c(OC)cc2C1C (configuration not stated),inactive
7,CC(=O)Nc1sc(C)c(C)c1C(=O)OCC(=O)Nc1ccccc1,20.6 µM (active)
8,CCN(CC)c1ccc(/C=C(/C#N)c2nc3ccccc3[nH]2)c(OC(C)C)c1,0.58 µM (active)
9,Cc1ccc(-c2cc(NC=O)c3ncc(-c4cnn(C)c4)n3c2)cc1,inactive
10,CC(C)OC(=O)c1ccc(NCc2cc(O)ccc2O)cc1Cl,inactive
11,COc1ccccc1-c1c(C#N)c(N)nc2c1CCc1ccccc1-2,inactive
12,O=C(OCCC12CC3CC(CC(C3)C1)C2)c1ccc(NCc2cc(O)ccc2O)cc1,inactive
13,CCOC(=O)C(=Cc1ccc(-n2cncn2)cc1)C(=O)OCC,inactive
14,COc1ccc(C2CC(c3ccncc3)=NN2c2ccc(S(N)(=O)=O)cc2)cc1 (configuration not stated),10.3 µM (active)
15,CN(C)c1ccc(/C=C/c2ccnc3c(Cl)cccc23)cc1,23.1 µM (active)
16,Cc1ccc(NC(=O)C2CCN(S(=O)(=O)c3ccc(Cl)c(C(F)(F)F)c3)CC2)nc1,inactive
17,CC1=NOC(=O)/C1=C\c1ccc(-c2ccc(Br)cc2)o1,inactive
18,Cc1ccnc(N/C=C(\C#N)c2nc(-c3cccc(Br)c3)cs2)c1,14 µM (active)
19,O=C(/C=C/c1ccc(Cl)cc1)c1ccc([N+](=O)[O-])o1,inactive
20,COc1ccc2c(c1)N(C)/C(=C/c1cccc[n+]1C)S2,14 µM (active)
21,COC(=O)c1c(-c2ccccc2Cl)noc1/C=C/N(C)C,inactive

# From PubChem BioAssay AID651812 (National Center for Advancing Translational Sciences (NCATS), 2012)
